Several values for one entry are separate records, joined by “and”; a condition that tells them apart may be missing. Equal entries are not always repeated. Activity calls are given as the source filed them. How the source made its calls: active means hit-call score of the fitted dose curve at least 0.9, where 1 is the maximum; inactive means score below 0.9.
How the values were obtained:
[1] = read-out: Macrophage colony-stimulating factor (MCSF), CSF1 (gene 1435); assay: BSK_hDFCGF_MCSF: BioMAP Diversity Plus: hDFCGF Assay for Macrophage colony-stimulating factor (MCSF) Biomarker Activity (AID 2283060); conditions: primary human foreskin fibroblasts; actives raise or lower the signal
How it was run: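 M-CSF levels, determined by ELISA, are taken at 24 h after dosing human skin fibroblasts. Responses in either direction are fitted with DMSO serving as the baseline.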

[2] = BSK_hDFCGF_SRB: Viability Assessment in the BioMAP Diversity Plus: hDFCGF Assay (AID 2283061); conditions: primary human foreskin fibroblasts;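 further: cells exposed to compound for 24 h before the read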
How it was run: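 Cells were dosed with test chemical, cultured 24 h, fixed with 10% TCA, then stained with 0.1% SRB and read at 560 nm. The fibroblasts were human foreskin primary cells, and DMSO served as baseline.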

[3] = read-out: TIMP metallopeptidase inhibitor 1 (TIMP1), TIMP1 (gene 7076); assay: BSK_hDFCGF_TIMP1: BioMAP Diversity Plus: hDFCGF Assay for TIMP metallopeptidase inhibitor 1 (TIMP1) Biomarker Activity (AID 2283062); conditions: primary human foreskin fibroblasts; actives raise or lower the signal
How it was run: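 Fibroblasts from human foreskin are treated with test chemical and harvested at 24 h. TIMP-1 is quantified by ELISA, and gain or loss of signal is scored against DMSO.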

[4] = read-out: Monokine induced gamma interferon (MIG), CXCL9 (gene 4283); assay: BSK_hDFCGF_MIG: BioMAP Diversity Plus: hDFCGF Assay for Monokine induced gamma interferon (MIG) Biomarker Activity (AID 2283063); conditions: primary human foreskin fibroblasts; actives raise or lower the signal
How it was run: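 MIG signal, determined by ELISA, reflects 24 h chemical exposure of human skin primary fibroblasts. DMSO serves as negative control and baseline.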

[5] = read-out: Matrix Metallopeptidase 1 (MMP1), MMP1 (gene 4312); assay: BSK_hDFCGF_MMP1: BioMAP Diversity Plus: hDFCGF Assay for Matrix Metallopeptidase 1 (MMP1) Biomarker Activity (AID 2283064); conditions: primary human foreskin fibroblasts; actives raise or lower the signal
How it was run: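 hDFCGF primary fibroblasts (human foreskin); chemical added; 24 h; MMP1 by ELISA; bidirectional fit vs DMSO.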

[6] = read-out: Plasminogen activator inhibitor-1 (PAI1), SERPINE1 (gene 5054); assay: BSK_hDFCGF_PAI1: BioMAP Diversity Plus: hDFCGF Assay for Plasminogen activator inhibitor-1 (PAI1) Biomarker Activity (AID 2283066); conditions: primary human foreskin fibroblasts; actives raise or lower the signal
How it was run: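 Human foreskin fibroblasts in the hDFCGF system were dosed with compound for 24 h; PAI-1 was quantified by ELISA. Bidirectional curve fitting used DMSO as negative control and baseline.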

[7] = read-out: Intercellular Adhesion Molecule 1 (ICAM1), ICAM1 (gene 3383); assay: BSK_KF3CT_ICAM1: BioMAP Diversity Plus: KF3CT Assay for Intercellular Adhesion Molecule 1 (ICAM1) Biomarker Activity (AID 2283067); conditions: primary human keratinocytes with fibroblasts; actives raise or lower the signal
How it was run: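 Dose the keratinocyte/fibroblast co-culture, wait 24 h, measure ICAM-1 by ELISA, then fit increases or decreases against DMSO. Cytotoxicity is checked in parallel cultures by SRB total-protein staining.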

[8] = read-out: Interferon-gamma inducible Protein 10 (IP10), CXCL10 (gene 3627); assay: BSK_KF3CT_IP10: BioMAP Diversity Plus: KF3CT Assay for Interferon-gamma inducible Protein 10 (IP10) Biomarker Activity (AID 2283068); conditions: primary human keratinocytes with fibroblasts; actives raise or lower the signal
How it was run: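 Signal is secreted/surface IP-10 by ELISA in a human primary skin co-culture of keratinocytes and foreskin fibroblasts, taken 24 h post-dosing; DMSO served as negative control.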

[9] = BSK_KF3CT_SRB: Viability Assessment in the BioMAP Diversity Plus: KF3CT Assay (AID 2283069); conditions: primary human keratinocytes with fibroblasts;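 further: fitted for both signal gain and loss against DMSO baseline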
How it was run: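 Keratinocytes co-cultured with foreskin fibroblasts (human primary); chemical added, 24 h; fix 10% TCA, stain 0.1% SRB, A560. Bidirectional fit vs DMSO.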

[10] = read-out: Interleukin-1 alpha (IL1a), IL1A (gene 3552); assay: BSK_KF3CT_IL1a: BioMAP Diversity Plus: KF3CT Assay for Interleukin-1 alpha (IL1a) Biomarker Activity (AID 2283070); conditions: primary human keratinocytes with fibroblasts; actives raise or lower the signal
How it was run: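 Chemicals were dosed onto co-cultured human keratinocytes and foreskin fibroblasts, IL-1a was quantified by ELISA at 24 h, and activity was fitted in both directions relative to DMSO controls.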

[11] = read-out: TIMP metallopeptidase inhibitor 2 (TIMP2), TIMP2 (gene 7077); assay: BSK_KF3CT_TIMP2: BioMAP Diversity Plus: KF3CT Assay for TIMP metallopeptidase inhibitor 2 (TIMP2) Biomarker Activity (AID 2283071); conditions: primary human keratinocytes with fibroblasts; actives raise or lower the signal
How it was run: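 Human primary keratinocyte/foreskin fibroblast co-culture dosed with chemical and sampled at 24 h. TIMP-2 levels quantified by ELISA; bidirectional fitting against DMSO negative control as baseline.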

[12] = read-out: C-C motif chemokine 2 (Homo sapiens) (UniProt P13500); assay: BSK_KF3CT_MCP1: BioMAP Diversity Plus: KF3CT Assay for Monocyte Chemoattractant Protein 1 (MCP1/CCL2) Biomarker Activity (AID 2283073); conditions: primary human keratinocytes with fibroblasts; actives raise or lower the signal
How it was run: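 Keratinocytes and foreskin fibroblasts were co-cultured, dosed with chemical, and sampled 24 h later. MCP-1 was quantified by ELISA, and the endpoint was analyzed with bidirectional fitting using DMSO as negative control.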

[13] = read-out: Matrix Metallopeptidase 9 (MMP9), MMP9 (gene 4318); assay: BSK_KF3CT_MMP9: BioMAP Diversity Plus: KF3CT Assay for Matrix Metallopeptidase 9 (MMP9) Biomarker Activity (AID 2283074); conditions: primary human keratinocytes with fibroblasts; actives raise or lower the signal;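 on AC50: MMP9 protein level quantified by ELISA in the co-culture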
How it was run: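 Human keratinocyte/foreskin fibroblast co-culture; compound added; 24 h; MMP-9 by ELISA; bidirectional fit vs DMSO baseline.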

[14] = read-out: urokinase plasminogen activator (uPA), PLAU (gene 5328); assay: BSK_KF3CT_uPA: BioMAP Diversity Plus: KF3CT Assay for urokinase plasminogen activator (uPA) Biomarker Activity (AID 2283075); conditions: primary human keratinocytes with fibroblasts; actives raise or lower the signal
How it was run: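 ELISA readout of uPA, analyzed for signal gain or loss relative to DMSO, from a human primary keratinocyte–foreskin fibroblast co-culture measured 24 h after chemical treatment.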

CD40, CD40 (gene 958) = assay: BSK_LPS_CD40: BioMAP Diversity Plus: LPS Assay for CD40 Biomarker Activity (AID 2283076); conditions: primary human HUVEC with PBMC; actives raise or lower the signal
How it was run: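 CD40 signal, measured by ELISA, is fitted in both directions relative to DMSO vehicle. The system is an LPS-driven human vascular primary co-culture of endothelial cells and PBMC, sampled 24 h after compound addition.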

[15] = read-out: E-selectin (Homo sapiens) (UniProt P16581); assay: BSK_LPS_Eselectin: BioMAP Diversity Plus: LPS Assay for Eselectin Biomarker Activity (AID 2283077); conditions: primary human HUVEC with PBMC; actives raise or lower the signal
How it was run: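 Signal of E-selectin, detected by ELISA, served as the endpoint; cells were umbilical vein endothelium with PBMC, read 24 h after treatment. DMSO defined baseline, and both increases and decreases were fitted.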

[16] = read-out: Interleukin-8 (IL8), CXCL8 (gene 3576); assay: BSK_LPS_IL8: BioMAP Diversity Plus: LPS Assay for Interleukin-8 (IL8) Biomarker Activity (AID 2283078); conditions: primary human HUVEC with PBMC; actives raise or lower the signal
How it was run: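 Endothelial cells and PBMC from human donors are co-cultured, treated with chemicals and LPS, then assayed for IL-8 by ELISA after 24 h. Parallel SRB staining (0.1% SRB after 10% TCA fixation, 560 nm) flags cytotoxicity.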

[17] = read-out: Transforming growth factor beta 1 (TGFb1), TGFB1 (gene 7040); assay: BSK_KF3CT_TGFb1: BioMAP Diversity Plus: KF3CT Assay for Transforming growth factor beta 1 (TGFb1) Biomarker Activity (AID 2283072); conditions: primary human keratinocytes with fibroblasts; actives raise or lower the signal
How it was run: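 Human keratinocyte plus foreskin fibroblast primary co-culture, dosed with chemical for 24 h. TGF-b1 quantified by ELISA. Activity fitted bidirectionally against DMSO negative control as baseline.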

[18] = BSK_LPS_SRB: Viability Assessment in the BioMAP Diversity Plus: LPS Assay (AID 2283079); conditions: primary human HUVEC with PBMC;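 further: total protein by sulforhodamine B absorbance as a cytotoxicity measure; measured one day after compound addition; fitted in both directions against DMSO so loss or gain of signal counts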
How it was run: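 Overt cytotoxicity was gauged by sulforhodamine B total-protein staining in a primary human vascular endothelial and mononuclear cell co-culture 24 h post-dosing. Activity was fitted in both directions relative to DMSO.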

Measured: AC50

Sequence of E-selectin (Homo sapiens) (P16581 whole entry, looked up): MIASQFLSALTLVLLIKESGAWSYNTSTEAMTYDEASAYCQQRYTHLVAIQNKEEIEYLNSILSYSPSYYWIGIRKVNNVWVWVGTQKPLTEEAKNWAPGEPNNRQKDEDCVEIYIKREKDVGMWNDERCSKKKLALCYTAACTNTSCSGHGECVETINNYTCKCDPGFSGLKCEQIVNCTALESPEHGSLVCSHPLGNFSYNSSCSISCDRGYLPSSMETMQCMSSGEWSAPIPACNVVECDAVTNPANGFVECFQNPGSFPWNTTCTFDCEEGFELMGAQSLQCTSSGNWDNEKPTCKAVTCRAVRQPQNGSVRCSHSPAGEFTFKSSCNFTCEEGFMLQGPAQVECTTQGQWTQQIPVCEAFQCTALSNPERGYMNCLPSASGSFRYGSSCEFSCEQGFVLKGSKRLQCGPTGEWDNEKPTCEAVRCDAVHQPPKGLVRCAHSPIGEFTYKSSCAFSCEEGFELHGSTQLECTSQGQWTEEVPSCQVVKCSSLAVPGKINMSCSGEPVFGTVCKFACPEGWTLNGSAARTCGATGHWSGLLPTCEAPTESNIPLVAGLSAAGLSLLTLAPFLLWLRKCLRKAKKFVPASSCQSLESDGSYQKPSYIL

Oc1ccccc1Cc1ccccc1O
active: [2] 1.22 µM and 191 nM
not listed: [17] | [18]
inactive: all other assays above

CC(C)CCCCCOC(=O)CS
active: [6] 9.15 µM
not listed: [18]
inactive: all other assays above

CCCCCCCCCCCC(C)=O
active: [11] 3.97 µM | [12] 31.5 µM | CD40, CD40 (gene 958) 31.3 µM | [15] 23.9 µM
not listed: [18]
inactive: all other assays above

C=CC(=O)NCOCCCC
not listed: [18]
inactive: all other assays above

CCC1(C)C(=O)N(Cl)C(=O)N1Cl (centres undefined)
inactive: all assays above

COc1ccc(C(=O)c2ccccc2)c(O)c1
active: [13] 20 µM
inactive: all other assays above

Reference: PubChem BioAssay (EPA / NIEHS)
